Data on 33 compounds can be found in PubChem BioAssay (NCATS).

The structures appear in SMILES notation. Records with an inconclusive call do not appear. Unmarked numbers belong to inactive results. Active and inactive are the calls of the source. Calls come from the whole dose curve; as a rule, active = well fitted inhibition curve with a large enough effect; inconclusive = small, poorly fitted or top-dose-only effect; inactive = no such curve, though single readings can be large or run the other way.
Potency is the fitted concentration of half-maximal effect.

Tyrosine-protein kinase Yes (Homo sapiens), sequence (P07947 whole entry, looked up): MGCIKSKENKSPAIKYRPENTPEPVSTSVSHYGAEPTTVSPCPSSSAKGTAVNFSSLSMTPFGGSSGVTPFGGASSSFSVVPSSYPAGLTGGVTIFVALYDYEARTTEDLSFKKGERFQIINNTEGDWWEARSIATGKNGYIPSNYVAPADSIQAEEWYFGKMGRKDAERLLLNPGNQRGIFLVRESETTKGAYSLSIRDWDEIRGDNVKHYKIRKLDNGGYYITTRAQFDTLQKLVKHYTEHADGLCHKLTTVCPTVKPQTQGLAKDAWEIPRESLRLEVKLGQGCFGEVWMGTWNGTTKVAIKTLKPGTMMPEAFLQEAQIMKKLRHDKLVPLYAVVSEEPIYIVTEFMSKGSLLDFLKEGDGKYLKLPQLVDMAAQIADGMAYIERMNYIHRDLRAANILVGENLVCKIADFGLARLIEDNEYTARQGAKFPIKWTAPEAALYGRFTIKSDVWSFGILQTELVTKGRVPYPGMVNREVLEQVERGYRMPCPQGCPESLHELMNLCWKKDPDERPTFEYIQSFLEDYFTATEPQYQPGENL

The target of the test is Tyrosine-protein kinase Yes (Homo sapiens) (UniProt P07947). The test is described as follows: qHTS for small molecule inhibitors of Yes1 kinase: Primary Screen (AID 686947).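 For activity change, negative = inhibition: plate controls were DMSO with enzyme for no effect and no-enzyme DMSO wells for full effect.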 Note: nearly all actives have a fitted effect of over 60% in size. The note with it: Yes1 kinase biochemical qHTS inhibition; series mostly up to 76.9 µM; activity change, negative = inhibition: at the top concentration. The method in brief:
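ADP-Glo luminescence reports ADP formed by 4 nM Yes1 phosphorylating poly(E4Y) (0.3 mg/mL) with 0.1 mM ATP for 60 min at room temperature, following 20 min compound preincubation; normalised between DMSO wells with and without enzyme.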
For the compound `Nc1nccc(-c2ccc3noc(-c4ccc(Cl)cc4)c3c2)n1`, the “activity change, negative = inhibition” value is -0.552%.
For `N#Cc1ccc(C(c2ccc(C#N)cc2)n2cncn2)cc1`, the “activity change, negative = inhibition” value is 2.47%.
Consider `O=C(Nc1cccnc1)N1CCC(Cc2cccc(Oc3ccc(C(F)(F)F)cn3)c2)CC1`, for which the “activity change, negative = inhibition” value was 14.3%.
For the compound `Cc1cnc(Nc2ccc(OCCN3CCCC3)cc2)nc1Nc1cccc(S(=O)(=O)NC(C)(C)C)c1`, the “activity change, negative = inhibition” value is -9.39%.
Consider `CCOc1ccn(-c2ccc(F)cc2)c(=O)c1C(=O)Nc1ccc(Oc2ccnc(N)c2Cl)c(F)c1`, for which the Potency was 1.94 µM (active).
As for `COc1ccccc1-c1cccc(-c2c(O)c3cc(C#N)c(Cl)cc3[nH]c2=O)c1`, the “activity change, negative = inhibition” value was 21%.
Still for that read-out and setting: with `Cc1cc(SCc2sc(-c3ccc(C(F)(F)F)cc3)nc2C)ccc1OCC(=O)O` the figure was -5.37%; with `CS(=O)(=O)c1ccc(C(=O)Nc2ccc(Cl)c(-c3ccccn3)c2)c(Cl)c1`, 2.28%.
On the same count and under the same terms, with `OC[C@H](Cc1ccccc1)Nc1nc(Oc2ccc3c(c2)CCC3)nc2c1ncn2Cc1ccc(-c2ccccc2)cc1` the figure was 7.75%; with `CCC(C)n1ncn(-c2ccc(N3CCN(c4ccc(OC[C@H]5CO[C@](Cn6cncn6)(c6ccc(Cl)cc6Cl)O5)cc4)CC3)cc2)c1=O` (stereo partly drawn), 8.49%.
Take `NC(=O)c1ccc(-c2nc(-c3ccc4c(c3)OCCO4)c(-c3ccccn3)[nH]2)cc1`: the “activity change, negative = inhibition” value was 66.2%.
As for `OCCn1cc(-c2cnc3nnn(Cc4ccc5ncccc5c4)c3n2)cn1`, the “activity change, negative = inhibition” value was 84.1%.
As to `CN(C)c1ccc(Nc2nc(N)n(C(=O)c3c(F)cccc3F)n2)cc1`, the Potency is 0.772 µM (active).
Regarding `CC(C)OC(=O)C1=CN(C(=O)c2ccc(F)c(F)c2)CC(C)(C)c2c1[nH]c1ccccc21`, the “activity change, negative = inhibition” value is -1.76%.
The same measure, in the same setting: with `CN(C(=O)c1ccc(F)cc1C(F)(F)F)C1CCN(c2nnc(-c3ccnn3C)c3ccccc23)CC1` the figure was 5.46%.
On the same count and under the same terms, to `COc1ccc(COc2cc3oc(=O)c4cc(C(C)O)ccc4c3cc2OC)cc1` (stereo not drawn) belongs 51.4%; to `Cc1oncc1C(=O)Nc1ccc(C(F)(F)F)cc1`, 1.53%; to `COc1c(Cl)cc2c([nH]c3cnccc32)c1NC(=O)c1cccnc1C`, 16.6%.
For the compound `c1ccc(-c2nn3c(c2-c2ccnc4cc(OCCN5CCOCC5)ccc24)CCC3)nc1`, the Potency was 8.67 µM (active).
Regarding `CCCn1c(=O)c2[nH]c(C34CC5CC3C[C@@H](C5)C4)nc2n(CCC)c1=O`, the “activity change, negative = inhibition” value was -3.1%.
Consider `COc1ccc(C2=N[C@H](c3ccc(Cl)cc3)[C@H](c3ccc(Cl)cc3)N2C(=O)N2CCNC(=O)C2)c(OC(C)C)c1`, for which the Potency is 12.2 µM (active).
`O=C(C1CC1)N1CC[C@@H](Cn2c(-c3ccc(-c4ccc5occc5c4)cc3)nc3cnccc32)C1`: the “activity change, negative = inhibition” value was 10%.
In the case of `CCN(c1ccccc1)c1cc(NC)[n+](C)c(C)n1`, the “activity change, negative = inhibition” value is 15.3%.
`CC1(C)Cc2c(-c3ccccc3)c(-c3ccc(Cl)cc3)c(CC(=O)O)n2C1`: the “activity change, negative = inhibition” value is 10.4%.
Regarding `COc1ccc(-c2ccc3c(N4CCOC[C@H]4C)nc(N4CCOC[C@H]4C)nc3n2)cc1CO`, the “activity change, negative = inhibition” value is 2.31%.
For `CS(=O)(=O)Oc1ccc2c(NC(N)=O)c(C(=O)c3ccc(Cl)cc3Cl)oc2c1`, the “activity change, negative = inhibition” value was -0.425%.
Regarding `CCCc1nc2c(C)cc(-c3nc4ccccc4n3C)cc2n1Cc1ccc(-c2ccccc2C(=O)O)cc1`, the “activity change, negative = inhibition” value is -1.2%.
`COc1cc2c(cc1OC)CN(CCc1ccc(NC(=O)c3cccc4c(=O)c5cccc(OC)c5[nH]c34)cc1)CC2`: the “activity change, negative = inhibition” value was 32.5%.
As to `CCOC(=O)N[C@@H]1CC[C@@H]2[C@@H](C1)C[C@H]1C(=O)O[C@H](C)[C@H]1[C@@H]2C=Cc1ccc(-c2cccc(F)c2)cn1`, the “activity change, negative = inhibition” value was 1.66%.
On the same count and under the same terms, to `CCN(CC)CCCC(C)Nc1nc(C)cc(Nc2ccc3nc(C)cc(N)c3c2)n1` (stereo not drawn) belongs -8.83%; to `COc1ccc2c3n(c(=NC(=O)c4cccnc4)nc2c1OC)CCN3`, -8.62%.
In the case of `Cc1ccccc1C(C(=O)NC1CCCC1)N(C(=O)Cn1cnc2ccccc21)c1cccc(F)c1` (stereo not drawn), the “activity change, negative = inhibition” value was -4.43%.
For `COCC(=O)NCC=Cc1ccc2ncnc(Nc3ccc(Oc4ccc(C)nc4)c(C)c3)c2c1`, the Potency is 5.47 µM (active).
